Records with an inconclusive call do not appear. Activity calls are given as the source filed them. The calls were made as follows, unless noted: active = hit-call score of the fitted dose curve at least 0.9, where 1 is the maximum; inconclusive = response in the unintended direction; inactive = score below 0.9.
Test: CCTE_Mundy_HCI_hNP1_Casp3_7: CCTE's Caspase-Glo 3/7 Assay in human neuroprogenitor cells for Apoptosis, Mundy Lab (AID 2284240; active = hit-call score of the fitted dose curve at least 0.9, where 1 is the maximum; inactive = score below 0.9)
Outline: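 Apoptosis is scored by activated caspase-3/7 luminescence in WA09-derived neural progenitor cells, measured 26.5 h after chemical dosing. Values represent gain of signal relative to DMSO vehicle.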

SMILES | AC50 | outcome
BrC1CC(Br)CC(Br)CC(Br)CC(Br)CC(Br)C1 (stereo unspecified) | 4.22 µM (active) | –
CC(CNC(=S)[S-])NC(=S)[S-].[Zn+2] (stereo unspecified) | 11.1 µM (active) | –
CC(=O)N[C@@H](CC(=O)O)C(=O)O | – | inactive
CC(C)c1nn(C(=O)NC(C)(C)C)c(=O)n1N | – | inactive
Cc1[nH]n(C)c(=O)c1C(=O)c1ccc(C(F)(F)F)cc1S(C)(=O)=O | – | inactive
O=C(CC(=O)C(F)(F)F)C(F)(F)F | – | inactive
F | – | inactive
CCCCCC(C)(CC)C(=O)NC (stereo unspecified) | – | inactive
C[C@@H]1CCO[C@H]2Cn3cc(C(=O)NCc4ccc(F)cc4F)c(=O)c(O)c3C(=O)N12 | 10.1 µM (active) | –
CCCCCC=C(C)C(CC)CCO (stereo unspecified) | – | inactive
CCc1ccccc1 | – | inactive
C[C@@H]1CC[C@@H](C(C)(C)O)[C@H](O)C1 | – | inactive
CC(C)O | – | inactive

Test: CCTE_Mundy_HCI_hNP1_CellTiter: CCTE's Cell Titer-Glo 2 Assay in human neuroprogenitor cells for Viability, Mundy Lab (AID 2284241);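 as to AC50: a hit is a drop in ATP luminescence versus DMSO meaning reduced viability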
Outline: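 Human neural progenitor cells (hNP1, WA09-derived) were plated on poly-L-ornithine/laminin and grown 40 to 44 hours at 37 °C, 5% CO2 before chemical addition. Twenty-four hours later, ATP was measured by CellTiter-Glo luminescence; loss of signal versus DMSO indicates reduced viability.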

SMILES | AC50 | outcome
BrC1CC(Br)CC(Br)CC(Br)CC(Br)CC(Br)C1 (stereo unspecified) | 8.39 µM (active) | –
CC(CNC(=S)[S-])NC(=S)[S-].[Zn+2] (stereo unspecified) | – | inactive
CC(=O)N[C@@H](CC(=O)O)C(=O)O | – | inactive
CC(C)c1nn(C(=O)NC(C)(C)C)c(=O)n1N | – | inactive
Cc1[nH]n(C)c(=O)c1C(=O)c1ccc(C(F)(F)F)cc1S(C)(=O)=O | – | inactive
O=C(CC(=O)C(F)(F)F)C(F)(F)F | – | inactive
F | – | inactive
CCCCCC(C)(CC)C(=O)NC (stereo unspecified) | – | inactive
C[C@@H]1CCO[C@H]2Cn3cc(C(=O)NCc4ccc(F)cc4F)c(=O)c(O)c3C(=O)N12 | 14.9 µM (active) | –
CCCCCC=C(C)C(CC)CCO (stereo unspecified) | – | inactive
C[C@@H]1CC[C@@H](C(C)(C)O)[C@H](O)C1 | – | inactive
CC(C)O | – | inactive

Test: CCTE_Mundy_HCI_Cortical_Synap_Neur_Matur_NeuronCount: CCTE's Synaptogenesis and Neurite Maturation Assay in rat cortical cells for Neuron Count, Mundy Lab (AID 2284242);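 as to AC50: hits reduce neuron count versus DMSO baseline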
Outline: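 Rat primary cortical cells, AraC added at DIV 5, dosed with media change from DIV 7 to DIV 12. Fixed, Hoechst-stained and immunolabelled for MAP2 and synaptophysin; neuron number counted by high-content imaging, loss fitted versus DMSO.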

SMILES | AC50 | outcome
BrC1CC(Br)CC(Br)CC(Br)CC(Br)CC(Br)C1 (stereo unspecified) | 3.43 µM (active) | –
CC(CNC(=S)[S-])NC(=S)[S-].[Zn+2] (stereo unspecified) | 82.3 µM (active) | –
CC(=O)N[C@@H](CC(=O)O)C(=O)O | – | inactive
Cc1[nH]n(C)c(=O)c1C(=O)c1ccc(C(F)(F)F)cc1S(C)(=O)=O | – | inactive
F | – | inactive
[O]=[V]([OH])([OH])[OH] | 19.6 µM (active) | –
C[C@@H]1CCO[C@H]2Cn3cc(C(=O)NCc4ccc(F)cc4F)c(=O)c(O)c3C(=O)N12 | – | inactive
CN(C)CCCn1cc(C2=C(c3c[nH]c4ccccc34)C(=O)NC2=O)c2ccccc21 | – | inactive
CCCCCC=C(C)C(CC)CCO (stereo unspecified) | – | inactive
CCc1ccccc1 | – | inactive
CC(C)O | – | inactive

Reference: PubChem BioAssay (EPA / NIEHS)
